Assay results: PubChem BioAssay AID1671190 (National Center for Advancing Translational Sciences (NCATS), 2021)
Several values for one entry are separate records, joined by “and”; a condition that tells them apart may be missing. Equal values may be shown once. In all, about 580,000 compounds went through this assay and about 6,100 (1.1%) were called active. Another 15% or so got no clear call; they are omitted. The call rests on the fitted dose curve; in most records, active means well fitted inhibition curve with a large enough effect; inconclusive means small, poorly fitted or top-dose-only effect, or another doubt; inactive means no such curve, though single readings can be large or run the other way. Many of the other results were omitted from the sample, so actives are more common in it than they were.

Target: Polyunsaturated fatty acid lipoxygenase ALOX12 (Homo sapiens) (UniProt P18054)
Sequence (P18054 whole entry, looked up): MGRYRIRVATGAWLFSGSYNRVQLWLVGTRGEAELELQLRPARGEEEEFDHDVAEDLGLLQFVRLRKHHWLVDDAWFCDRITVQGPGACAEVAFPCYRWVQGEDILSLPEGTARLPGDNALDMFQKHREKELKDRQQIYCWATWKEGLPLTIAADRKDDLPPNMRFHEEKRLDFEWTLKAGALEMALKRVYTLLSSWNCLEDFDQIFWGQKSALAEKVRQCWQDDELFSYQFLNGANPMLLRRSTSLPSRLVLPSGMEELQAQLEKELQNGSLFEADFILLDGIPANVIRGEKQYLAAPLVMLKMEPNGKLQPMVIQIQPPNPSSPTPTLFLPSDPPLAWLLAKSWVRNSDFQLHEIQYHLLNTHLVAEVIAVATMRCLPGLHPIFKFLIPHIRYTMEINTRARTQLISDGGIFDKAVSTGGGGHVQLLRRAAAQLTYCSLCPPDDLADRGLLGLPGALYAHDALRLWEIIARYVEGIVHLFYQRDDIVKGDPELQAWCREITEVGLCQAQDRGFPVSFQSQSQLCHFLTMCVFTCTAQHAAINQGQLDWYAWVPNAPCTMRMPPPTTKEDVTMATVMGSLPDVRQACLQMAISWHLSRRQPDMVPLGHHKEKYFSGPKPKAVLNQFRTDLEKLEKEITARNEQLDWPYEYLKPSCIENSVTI
Assay: Primary qHTS assay for inhibitors of human arachidonate 12S-lipoxygenase (ALOX12): Round 2
Conditions: purified 12hLO, xylenol orange hydroperoxide absorbance; series mostly up to 108 µM; activity change, negative = inhibition: at the top concentration
Source text: Assay Provider: Theodore R. Holman Ph.D. University of California, Santa Cruz, California Human lipoxygenase 12hLO is a member of the closely related lipoxygenase family of enzymes which catalyze the site-specific oxidation of arachidonic acid to various hormone precursor molecules and as such is a candidate for drug development in a variety of disease areas, such as cancer and inflammation. Inhibition of 12hLO activity was screened by utilizing arachidonic acid as a substrate. The extent of hydroperoxide product formation was measured by a secondary chromogenic reaction in which xylenol orange (XO, Sigma-Aldrich, cat. number 39,818-7) reacts with the ferric ions produced from the reaction between the hydroperoxide and ferrous ions. The Fe (III)-XO complex is characterized with red-shifted absorbance at 560 nm. A purified preparation of human 12hLO was supplied by Dr. Holman laboratory, University of California, Santa Cruz.
PROTOCOL TABLE SEQUENCE No. (e.g., 1, 2, 3, etc.); […] (e.g., Cells, Incubation, Reagent, etc.); VALUE; DESCRIPTION 1; Enzyme; 3 uL; 150 nM 12hLO enzyme solution dispensed in 1536-well Greiner black, clear bottom plates. 2; Compound; 23 nL; compounds and controls were added. 3; Incubate; 15 min; room temperature. 4; Substrate; 1 uL; 40 uM arachidonic acid (final concentration). 5; Incubate; 30 min; room temperature. 6; Reagent; 4 uL; Fe-XO solution was added to each well. 7; Incubation; 30 min; room temperature 8; Detector; absorbance; Read 1 at 405 nm absorbance using ViewLux (Perkin-Elmer) CCD imager. 9; Detector; absorbance; Read 2 at 573 nm absorbance using ViewLux (Perkin-Elmer) CCD imager. NOTES (numbers refer to sequence above) 1; 150 nM 12hLO (final concentration) in buffer solution (25 mM Hepes, 0.01% Triton X-100, pH 7.0) was dispensed in columns 1, 2, 5-48. Column 1 is neutral (100% activity). Buffer only was dispensed in columns 3 and 4 as no enzyme negative controls. The plates were covered with metal lids with gas-exchange holes. 2; Compounds were pin transferred via a Kalypsys Pin Tool (Wako USA) in column 5-48. Control compound was transferred in column 2, titration of nordihydroguaiaretic acid (NDGA, Sigma-Aldrich, N5023) with top concentration of 20 mM in DMSO then 1:3 dilution in duplicate. Dilution factor of 23 nL into 4 uL final assay volume. 3; Covered assay plates were incubated for 15 min at room temperature. 4; Substrate was added to start the reaction; 40 uM arachidonic acid (Sigma-Aldrich, St. Louis, MO) was dispensed throughout the plate. 6; Chromogenic detection reagent solution (divalent iron/xylenol orange, Fe-XO) was added to each well: 200 uM xylenol orange, 300 uM ferrous ammonium sulfate prepared freshly in 50 mM sulfuric acid. 8, 9; Two absorbance readouts were obtained at 405 nm and at 573 nm using a ViewLux high-throughput CCD plate imager (Perkin-Elmer). The 573 to 405 (Read 2 / Read 1) absorbance ratio was used to compute reaction progress.
On the % scale 0 is the no-effect control and ±100 the full control effect; potency means the concentration at half of the fitted maximal effect.

Activity change, negative = inhibition, inactive:
CCOc1ccc(Cl)cc1-c1cc(C(=O)NCc2cccs2)[nH]n1 2.11%
COC(=O)C1=C(C)N(Cc2ccccc2C(F)(F)F)C(=NCc2ccc(OC)cc2)NC1c1cccc(C(F)(F)F)c1 (centres undefined) -22.5%
CCC(C(=O)Nc1c(C)cccc1C)n1c(-c2cc(C)cs2)nc2ccccc21 (centres undefined) -4.84%
O=C1c2c(nc(COc3ccccc3)n2Cc2ccccc2)NCCN1Cc1cccc(Cl)c1 46.7%
Cc1cccc(C)c1Nc1nc(-c2ccccc2)cs1 -68.3%
N#CC(C#N)=Cc1ccc(-c2cccc(C(=O)O)c2)o1 -13.7%
CC(C)Cn1nc(C(=O)Nc2ccc3nc(N4CCOCC4)sc3c2)c2ccccc2c1=O -20.9%
COc1cccc(C2/C(=C(/O)c3ccc(F)cc3)C(=O)C(=O)N2CCN(C)C)c1 (centres undefined) 22.4%
CCCCCOc1ccc2c(C)c(CCC(C)C)c(=O)oc2c1 -5.84%
CC1CCN(S(=O)(=O)c2ccc3c(ccc(=O)n3CC(=O)NCc3ccccn3)c2)CC1 18.9%
COCCN1CCCC(c2[nH]ccc2C(=O)NCCc2c[nH]c3ccccc23)C1 (centres undefined) 8.73%
CC(C)(C)NC(=O)C(Sc1ccccc1)c1ccccc1 (centres undefined) -8.61%
O=C(Oc1ccccc1Cl)c1ccc(N2CCOCC2)c([N+](=O)[O-])c1 -10%
CCCN1C2=C(C(=O)CCC2)C(c2ccc(O)c(Br)c2)C2=C1CCCC2=O 0.376%
O=C1C(=O)N(CCCN2CCOCC2)C(c2ccc([N+](=O)[O-])cc2)/C1=C(\O)c1ccc2c(c1)OCCO2 (centres undefined) -19.6%
CCOc1ccccc1OCCN -30.9%
CCOc1ccccc1NC(=O)c1cnc2ccccc2n1 -89%
COc1ccc(OC2CN(Cc3cccn3C)C2)cc1 5.21% [at 12.5 µM]
O=C(N[C@H](Cc1ccccc1)C(=O)N1CCCN(Cc2cccs2)CC1)[C@H]1O[C@@H](n2ccc(=O)[nH]c2=O)[C@H](O)[C@@H]1O 8.24%
O=S(=O)(NCCc1nnc2ccc(SCc3ccc(Cl)cc3Cl)nn12)c1ccccc1 -19.8%
CC(O)CNCCOc1cccc(Oc2ccccc2)c1 (centres undefined) -17.6%
Cc1cc2oc(C(=O)NCc3ccc4c(c3)OCO4)cc(=O)c2cc1C -0.692%
Nc1ccc(SCCN2C(=O)c3ccccc3C2=O)cc1 0%
O=C1C=C(c2cccc(Cl)c2O)C[C@@H](c2ccc(F)cc2)C1 -27.3%
COCCCNC(=O)c1ccc(-c2c(C)noc2C)c2ccoc12 8.36%
COc1cc(C2/C(=C(\O)c3ccc4c(c3)CC(C)O4)C(=O)C(=O)N2c2nnc(C)s2)cc(OC)c1OC (centres undefined) -22.7%
Cc1cccc(CN2CCC3(Cc4ccccc4CNC3=O)C2)c1 (centres undefined) 3.12% [at 6.33 µM]
CSCC[C@@H](NC(=O)C(c1ccccc1)c1ccccc1)C(=O)O -10.3%
O=C(COC(=O)c1cc2ccccc2cc1O)Nc1ccc(Cl)cc1C(F)(F)F 6.37%
O=C(Nc1ccc(Cl)cc1)c1csc([C@@H]2O[C@H](CO)[C@H](O)[C@H](O)[C@H]2O)n1 -6.1%
Cc1ccc(-n2nnc(C(=O)NCC(C)C)c2C)cc1Cl -28.3%
NC(=O)c1ccc(S(=O)(=O)N2CCN(C(=O)c3cc4c(s3)CCC4)CC2)cc1 -23.6%
NC(=O)c1cccc(NC(=O)c2cccc3cccnc23)c1 -20.1%
CCOc1cc2[nH]c(=O)n(Cc3ccc(C(=O)NCCN(CC)CC)cc3)c(=O)c2cc1OCC 8.46%
COC(=O)C1=C(C)Nc2nc3ccccc3n2C1c1cc(OC)c(O)c(OC)c1 (centres undefined) -5.58%
CC(=O)N1CCc2nc(C3CC3)nc(-c3ccc(Cl)cc3)c2C1 7.6% [at 176 µM]
COc1ccc(N2C(=O)CC(Nc3ccc(F)cc3)C2=O)c([N+](=O)[O-])c1 (centres undefined) 0.124%
Cc1ccc(C(=O)Nc2ccc3c(N4CCCCC4)ncnc3c2)s1 0.475%
FC(F)(F)c1ccc(-n2cn[nH]c2=S)cc1 2.96%
COc1ccc(C)cc1CN(C)C(=O)CCn1ccc2ccccc21 -19.6%
CC(NS(=O)(=O)c1ccc(F)cc1Cl)C(=O)N1CCCC1 (centres undefined) 1.67%
CCNC(=O)C1CCCN1S(=O)(=O)c1ccc(Br)s1 (centres undefined) 4.48%
Cc1cccc(NC2=NC(c3cccnc3)n3c(nc(C)cc3=O)N2)c1 (centres undefined) 39.2%
CC(C)CC1CCCN1 (centres undefined) -58.6%
O=C(NC1C2CC3CC(C2)CC1C3)c1cccc(Br)c1 (centres undefined) -20.3%
COc1ccc(OC)c(NC(=O)/C=C/c2ccc(C)o2)c1 -4.21%
COc1ccc(Cl)cc1NC(=O)CCc1ncc(-c2ccc(C)cc2)o1 -24.8%
CC(=O)c1c(N2CCOCC2)nc(=S)n(Cc2ccccc2)c1C 0%
CCN1CN(Cc2ccccc2)CNC1=S -19.3%
Cc1ccc(-c2cc(N3CCCN(C(=O)COc4ccccc4)CC3)n[nH]2)cc1C 27.5%
O=C(N/N=C/C=C/c1ccccc1)C1CC1(c1ccccc1)c1ccccc1 (centres undefined) 17.3%
Cc1nc(N2CCN(CC(=O)N3CCCC3)CC2)c(C#N)c2c1COC(C)(C)C2 0.987%

Potency, active:
CC(C)Oc1ccc(C(O)(CC[N+](C)(C)C)C2CCCCC2)cc1 (centres undefined) 11.2 µM
Nc1nc2c(s1)C(c1ccccc1)CC(=O)N2 (centres undefined) 22.4 µM
CC(C)c1ccc(C2CC(=O)N3CN(C4CCCCC4)CSC3=C2C#N)cc1 (centres undefined) 17.8 µM
CCc1ccc(-c2cc(C(=O)NCc3ccco3)c3ccccc3n2)s1 17.8 µM and 35.5 µM
Cc1ccc(C(NC(=O)C2CCN(CCOc3ccc(Cl)cc3Cl)CC2)c2ccccn2)cc1 (centres undefined) 56.2 µM
Cc1ccc(NNC(=O)c2cccs2)cc1Cl 8.91 µM
Cc1cc(C)cc(C(=O)NC2C(=O)N3C(C(=O)O)=C(CSc4nnc(C)s4)CSC23)c1 (centres undefined) 39.8 µM
Cc1ccc(-c2c3c(=O)n(C)c(=O)n(C)c3c3n2C(C)(C)COC3c2ccc(C)cc2O)cc1 (centres undefined) 6.31 µM
Cc1cccc(NC(=S)NCCc2ccc(F)cc2)c1C 39.8 µM
CC(=O)C1=C(C)N(Cc2ccc(Cl)cc2)C(=S)NC1c1ccc(F)cc1 (centres undefined) 44.7 µM
Cc1ccc(-c2csc(C(C#N)=C(O)CN3CCN(C(=O)c4ccco4)CC3)n2)cc1 44.7 µM
CCCCC/C=C/C1=CC(=O)C[C@H](c2ccc(Cl)cc2)C1 35.5 µM
